# Experimental data as given in PubChem BioAssay (NCI).
# About 79,000 compounds went through this panel and 15% of them were active in at least one assay; those are over-represented in the sample as a whole. Values without a mark were called inactive. The source made the active and inactive calls. Cut-off read from the data, not from the text of the source: active = growth inhibition above about 70%; inactive = the rest.
# Experiment: NCI Yeast Anticancer Drug Screen. Data for the rad50 strain (AID 155);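 note: 0% = growth of vehicle-only cultures of the same strain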
# Details: S. cerevisiae rad50 strain growth inhibition; at 50.0 µM; active compounds read high
# Procedure, shortened: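 Readout: growth inhibition relative to vehicle-treated cultures. Compound exposure was carried out in a genetically defined yeast strain deficient in DNA damage repair.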
row,SMILES,growth inhibition
1,Cc1cn(C2CC(O)C(CO)O2)c(=O)nc1NC1CC1 (stereo not given),-7%
2,CNCSc1ccccc1,-6.6%
3,Cc1ccc(NC(=S)NC(Cc2ccccc2)c2ccccc2)cc1 (stereo not given),78.8% (active)
4,CC(=O)NS(=O)(=O)c1ccc(NC(=O)COC(=O)c2cccc3c(=O)c4ccccc4[nH]c23)cc1,-33.1%
5,Cc1ccc(CNC2=C(Cl)C(=O)c3ccccc3C2=O)cc1C,96.9% (active)
6,Cc1ccc(Cl)c2c1C(=O)c1ccccc1C2=O,24.2%
7,NC(=O)/C(=C\c1ccncc1)c1cccc2ccccc12,-0.55%
8,CC(=O)OCC1OC(n2nc(/C=C/c3ccccc3)c(=O)n(-c3ccccc3)c2=S)C(OC(C)=O)C(OC(C)=O)C1OC(C)=O (stereo not given),0.1%
9,COC1(OC)C(c2ccc(Cl)cc2)C(C#N)(C#N)C1(OC)OC (stereo not given),-7.25%
10,N=C(N)S/C=C/C(=O)O,-18.8%
11,Clc1ccc(/C=N/c2ccccn2)cc1,-37.2%
12,Clc1nnc(Cl)c2ncccc12,3.6%
13,O=C(NN=C1CCCCC1)c1ccccc1,-6%
14,Clc1ccc2c(N3CCC(CCC4CCN(c5ncnc6cc(Cl)ccc56)CC4)CC3)ncnc2c1,-17.9%
15,CCOC(=O)Nc1cc2c(c(N)n1)N=C(CN(C)c1ccccc1)CN2,22.9%
16,NCCCN(CCO)CCO,-42.5%
17,Nc1nc(Cl)nc(Nc2ccc(-c3cc4ccc(-c5ncc[nH]5)cc4[nH]3)cc2)n1,15.5%
18,CCCC(C(C)=O)C(C)=O,-7.8%
19,O=C(O)C(CSC(c1ccccc1)(c1ccccc1)c1ccccc1)NSc1ccccc1[N+](=O)[O-] (stereo not given),96.2% (active)
20,Cc1ccc(-c2cc(-c3ccco3)nc(N)n2)o1,-23.9%

row,SMILES,growth inhibition
1,O=C(c1cc(O)c(O)c(O)c1)c1ccc(O)c(O)c1O,12.9%
2,CC(=O)Nc1ccc(/C=C/C(=O)c2sc(-c3cccnc3)nc2C)cc1,33.2%
3,COC(=O)c1cc(Cl)c(C(=O)OC)cc1Cl,4.1%
4,CN1CCCc2cccc(NC(=O)C3CCCNC3=O)c21 (stereo not given),-15.3%
5,O=C(O)C1Cc2c([nH]c3ccccc23)C(CCCCO)N1 (stereo not given),-31.6%
6,CCN(CC)CCNC(=O)c1ccccc1NC(=O)C(=O)Nc1ccccc1C(=O)NCCN(CC)CC,-46.9%
7,CO[C@@H]1C=C[C@@]23c4cc5c(cc4CN(C[C@@H]2O)[C@H]3C1)OCO5,3.95%
8,COc1c(Cl)cc(Cl)c(C)c1C(C)C(=O)O (stereo not given),21.4%
9,O=C(O)c1c(Cl)c(Cl)c(Cl)c(Cl)c1C(=O)Nc1cccc(C(F)(F)F)c1,-9.55%
10,COc1nc(SC)nc2c1cnn2C1OC(C(O)CO)C(OC)C1O (stereo not given),4.85%
11,Cc1ccc(S(=O)(=O)N2CCSCCN(S(=O)(=O)c3ccc(C)cc3)CCN(S(=O)(=O)c3ccc(C)cc3)CC2)cc1,5.7%
12,CN(C)NC(=O)Oc1ccc(Cl)cc1,-0.25%
13,Cc1cc(C)c(NC(=O)CC#N)cc1C,-5%
14,CC(=O)OC1CC2CC1C1C=CCC21 (stereo not given),10.3%
15,O=[N+]([O-])c1ccccc1C=Nc1ccc2nc(SCc3ccccc3)sc2c1,8.15%
16,Cc1ccc(C(=O)c2ccc(O)cc2)cc1,-25.4%
17,N/N=C1\C(=O)N(Cc2ccccc2)C(=O)C1C(=O)NCc1ccccc1 (stereo not given),7.5%
18,CCN(CC)C(COC(=O)Nc1ccccc1)COC(=O)Nc1ccccc1,1.85%
19,COC(=O)C(=O)C(C(=O)C(=O)Nc1cccc(OC)c1)c1nc2ccc(Cl)cc2[nH]c1=O (stereo not given),21.1%
20,O=c1nc(NC2CC2)ccn1C1OC(CO)C(O)C1O (stereo not given),-3.75%

# Experiment: NCI Yeast Anticancer Drug Screen. Data for the mec2-1 strain (AID 157)
# Details: S. cerevisiae mec2-1 strain, at 50.0 µM, active compounds read high
# Procedure, shortened: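 Strain: mec2-1 (DNA repair/cell cycle alteration). Compound exposure, then growth measured; inhibition expressed relative to vehicle.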
row,SMILES,growth inhibition
1,Cc1cn(C2CC(O)C(CO)O2)c(=O)nc1NC1CC1 (stereo not given),3.45%
2,CNCSc1ccccc1,-19.9%
3,Cc1ccc(NC(=S)NC(Cc2ccccc2)c2ccccc2)cc1 (stereo not given),79.2% (active)
4,CC(=O)NS(=O)(=O)c1ccc(NC(=O)COC(=O)c2cccc3c(=O)c4ccccc4[nH]c23)cc1,5%
5,Cc1ccc(CNC2=C(Cl)C(=O)c3ccccc3C2=O)cc1C,98.2% (active)
6,Cc1ccc(Cl)c2c1C(=O)c1ccccc1C2=O,7.65%
7,NC(=O)/C(=C\c1ccncc1)c1cccc2ccccc12,-5.1%
8,CC(=O)OCC1OC(n2nc(/C=C/c3ccccc3)c(=O)n(-c3ccccc3)c2=S)C(OC(C)=O)C(OC(C)=O)C1OC(C)=O (stereo not given),20.6%
9,COC1(OC)C(c2ccc(Cl)cc2)C(C#N)(C#N)C1(OC)OC (stereo not given),-13.2%
10,N=C(N)S/C=C/C(=O)O,-17.4%
11,Clc1ccc(/C=N/c2ccccn2)cc1,-51.4%
12,Clc1nnc(Cl)c2ncccc12,8.3%
13,O=C(NN=C1CCCCC1)c1ccccc1,-10.1%
14,Clc1ccc2c(N3CCC(CCC4CCN(c5ncnc6cc(Cl)ccc56)CC4)CC3)ncnc2c1,-21.6%
15,CCOC(=O)Nc1cc2c(c(N)n1)N=C(CN(C)c1ccccc1)CN2,6.15%
16,NCCCN(CCO)CCO,-3.1%
17,Nc1nc(Cl)nc(Nc2ccc(-c3cc4ccc(-c5ncc[nH]5)cc4[nH]3)cc2)n1,45.5%
18,CCCC(C(C)=O)C(C)=O,-0.65%
19,O=C(O)C(CSC(c1ccccc1)(c1ccccc1)c1ccccc1)NSc1ccccc1[N+](=O)[O-] (stereo not given),97.2% (active)
20,Cc1ccc(-c2cc(-c3ccco3)nc(N)n2)o1,-9.1%

row,SMILES,growth inhibition
1,O=C(c1cc(O)c(O)c(O)c1)c1ccc(O)c(O)c1O,5.95%
2,CC(=O)Nc1ccc(/C=C/C(=O)c2sc(-c3cccnc3)nc2C)cc1,11.8%
3,COC(=O)c1cc(Cl)c(C(=O)OC)cc1Cl,3%
4,CN1CCCc2cccc(NC(=O)C3CCCNC3=O)c21 (stereo not given),1.35%
5,O=C(O)C1Cc2c([nH]c3ccccc23)C(CCCCO)N1 (stereo not given),-7.85%
6,CCN(CC)CCNC(=O)c1ccccc1NC(=O)C(=O)Nc1ccccc1C(=O)NCCN(CC)CC,-13.2%
7,CO[C@@H]1C=C[C@@]23c4cc5c(cc4CN(C[C@@H]2O)[C@H]3C1)OCO5,-26.1%
8,COc1c(Cl)cc(Cl)c(C)c1C(C)C(=O)O (stereo not given),5.85%
9,O=C(O)c1c(Cl)c(Cl)c(Cl)c(Cl)c1C(=O)Nc1cccc(C(F)(F)F)c1,10.2%
10,COc1nc(SC)nc2c1cnn2C1OC(C(O)CO)C(OC)C1O (stereo not given),-1.7%
11,Cc1ccc(S(=O)(=O)N2CCSCCN(S(=O)(=O)c3ccc(C)cc3)CCN(S(=O)(=O)c3ccc(C)cc3)CC2)cc1,-2.7%
12,CN(C)NC(=O)Oc1ccc(Cl)cc1,-0.35%
13,Cc1cc(C)c(NC(=O)CC#N)cc1C,-12.6%
14,CC(=O)OC1CC2CC1C1C=CCC21 (stereo not given),3.75%
15,O=[N+]([O-])c1ccccc1C=Nc1ccc2nc(SCc3ccccc3)sc2c1,3.65%
16,Cc1ccc(C(=O)c2ccc(O)cc2)cc1,-7.65%
17,N/N=C1\C(=O)N(Cc2ccccc2)C(=O)C1C(=O)NCc1ccccc1 (stereo not given),13.8%
18,CCN(CC)C(COC(=O)Nc1ccccc1)COC(=O)Nc1ccccc1,-2.3%
19,COC(=O)C(=O)C(C(=O)C(=O)Nc1cccc(OC)c1)c1nc2ccc(Cl)cc2[nH]c1=O (stereo not given),-1.2%
20,O=c1nc(NC2CC2)ccn1C1OC(CO)C(O)C1O (stereo not given),-4.25%
